Where “and” joins values, the source holds several entries; their conditions need not be identical. Identical values can stand only once. Screen size: about 5,500 compounds; about 2,000 (36%) were called active. About 18% were inconclusive and are not listed. Rule as the data show it: active = normalized growth mostly below about 0.91 (no sharp cut-off); inconclusive = no clear call, values can overlap the other calls; inactive = mostly above about 0.92. Some of the results follow.
Assay: chemical genetic growth profiling, strain panel (AID 1159580);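 also: tested at 20 µM; growth read once vehicle control cultures reached saturation at 30 °C; 1 = growth at the plate median or of vehicle wells; lower values mean less growth of the strain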
Details: S. cerevisiae deletion strains, growth OD

Measured: normalized growth

COS(C)(=O)=O
inactive: locus YAL013W, strain DEP1, hits give low values 1 | locus YAL021C, strain ccr4, hits give low values 0.997 | locus YAL026C, strain drs2, hits give low values 1 | locus YAL030W, strain snc1, hits give low values 0.996 | locus YBL061C, strain skt5, hits give low values 0.992 | locus YBR009C, strain hhf1, hits give low values 1 | locus YBR021W, strain FUR4, hits give low values 1 | locus YBR023C, strain chs3, hits give low values 0.994 | locus YBR171W, strain sec66, hits give low values 0.978 | locus YBR229C, strain ROT2, hits give low values 1.01 | locus YBR231C, strain swc5, hits give low values 0.969 | locus YBR279W, strain paf1, hits give low values 1 | locus YCL011C, strain gbp2, hits give low values 1.02 | locus YCL016C, strain dcc1, hits give low values 1 | locus YCL029C, strain bik1, hits give low values 1.02 | locus YCL069W, strain vba3, hits give low values 1 | locus YCR088W, strain abp1, hits give low values 0.993 | locus YDL005C, strain med2, hits give low values 0.979 | locus YDL035C, strain GPR1, hits give low values 1.02 | locus YDL040C, strain nat1, hits give low values 0.993 | locus YDL074C, strain BRE1, hits give low values 0.986 | locus YDL101C, strain DUN1, hits give low values 1 | locus YDL134C, strain PPH21, hits give low values 1 | locus YDL185W, strain tfp1, hits give low values 1.01 | locus YDL192W, strain arf1, hits give low values 1.01 | locus YDR001C, strain nth1, hits give low values 0.997 | locus YDR069C, strain doa4, hits give low values 1.01 | locus YDR101C, strain arx1, hits give low values 1.01 | locus YDR137W, strain rgp1, hits give low values 1.02 | locus YDR150W, strain NUM1, hits give low values 1 | locus YDR159W, strain sac3, hits give low values 0.944 | locus YDR162C, strain NBP2, hits give low values 0.993 | locus YDR195W, strain ref2 0.948 | locus YDR297W, strain sur2, hits give low values 0.982 | locus YDR318W, strain mcm21, hits give low values 1.03 | locus YDR334W, strain swr1, hits give low values 0.988 | locus YDR335W, strain msn5, hits give low values 1 | locus YDR388W, hits give low values 1.01 | locus YDR392W, strain spt3, hits give low values 0.947 | locus YDR502C, strain sam2, hits give low values 0.994 | locus YEL003W, strain gim4, hits give low values 0.989 | locus YEL037C, strain rad23, hits give low values 1 | locus YEL061C, strain CIN8 (second series), hits give low values 0.998 | locus YEL061C, strain CIN8, hits give low values 1.01 | locus YER015W, strain faa2, hits give low values 1.02 | locus YER016W, strain bim1, hits give low values 0.98 | locus YER110C, hits give low values 1.02 | locus YER111C, strain swi4, hits give low values 0.998 | locus YER155C, strain BEM2 (second series), hits give low values 0.976 | locus YER155C, strain BEM2, hits give low values 1.01 | locus YER167W, strain BCK2, hits give low values 1.02 | locus YFR010W, strain ubp6, hits give low values 0.995 | locus YGL078C, strain dbp3, hits give low values 0.999 | locus YGL086W, strain mad1, hits give low values 1.02 | locus YGL167C, strain pmr1, hits give low values 0.997 | locus YGL173C, strain kem1, hits give low values 1 | locus YGL227W, strain vid30, hits give low values 0.978 | locus YGL240W, strain doc1, hits give low values 0.957 | locus YGL248W, strain PDE1, hits give low values 1 | locus YGL253W, strain hxk2, hits give low values 1 | locus YGR078C, strain PAC10, hits give low values 0.986 | locus YGR135W, strain pre9, hits give low values 0.966 | locus YGR229C, strain SMI1, hits give low values 0.993 | locus YGR252W, strain gcn5, hits give low values 1.02 | locus YHR013C, strain ard1, hits give low values 1 | locus YHR027C, strain rpn1, hits give low values 0.983 | locus YHR030C, strain SLT2, hits give low values 1.01 and 1 | locus YHR079C, strain IRE1 (second series), hits give low values 1.02 | locus YHR079C, strain IRE1, hits give low values 0.999 | locus YHR094C, strain hxt1, hits give low values 1.02 | locus YHR129C, strain ARP1, hits give low values 1.01 | locus YHR142W, strain chs7, hits give low values 1.01 | locus YHR200W, strain rpn10, hits give low values 1.02 | locus YIL066C, strain RNR3, hits give low values 1.04 | locus YIL073C, strain SPO22, hits give low values 1.09 | locus YIL125W, strain kgd1, hits give low values 1.02 | locus YIR030C, strain dcg1, hits give low values 1.02 | locus YJL092W, strain hpr5, hits give low values 1 | locus YJL095W, strain BCK1 (second series), hits give low values 0.995 | locus YJL095W, strain BCK1, hits give low values 1 | locus YJL115W, strain asf1, hits give low values 0.982 | locus YJL129C, strain trk1, hits give low values 0.971 | locus YJL134W, strain LCB3, hits give low values 1.01 | locus YJL154C, strain vps35, hits give low values 0.988 | locus YJL164C, strain tpk1, hits give low values 0.996 | locus YJL166W, strain qcr8, hits give low values 1 | locus YJL168C, strain set2, hits give low values 1.02 | locus YJL187C, strain SWE1 (second series), hits give low values 1 | locus YJL187C, strain SWE1, hits give low values 0.992 | locus YJR043C, strain POL32, hits give low values 1.03 | locus YJR066W, strain TOR1, hits give low values 0.974
